Test results published in PubChem BioAssay (NCI).
Compounds without any hit were thinned out: in the full panel of roughly 83,000, 20% have a hit.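 Single-dose data. Exposure time 48 hours. Values below 10 considered active.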 Activity calls are given as the source filed them.

system: HCT-116 colon; assay: NCI-60 one-dose screen, 48 h (100 = growth as untreated, 0 = no growth, -100 = all killed); conditions: 10 µM unless noted

SMILES	growth
CN(C)Cc1cc(C(C)(C)C)cc(Br)c1O	103% (inactive)
COC(=O)c1ccc2c(c1)c1c(C)c3cnccc3c(C)c1n2C	-59.8% (active)
CN(C)CCCn1c2c(c3cnccc3c1=O)C(=O)c1ccccc1-2	-12.6% (active)
O=C(NNc1nc2cc(F)ccc2n2c(CN3CCOCC3)ccc12)c1ccccc1	0.232% (active)
CCOC(=O)C/C(=N\Nc1cc(=O)[nH]c2ccc(OC)cc12)C(=O)OCC	101% (inactive)
COc1ccc(/C=C(/C(=O)N2CCNCC2)c2cc(OC)c(OC)c(OC)c2)cc1O	19.8% (inactive)
COC(=O)[C@]1(C)CCC[C@]2(C)[C@H]3C[C@@H]4[C@H]5[C@@H]6CC/C(=N\OCC/C(N)=N/O)[C@H]5[C@@]3(CC[C@H]21)CC4(C(C)C)O6	52.6% (inactive)
CC/C(=C(\c1ccc(Cl)cc1)c1ccc(OCCN2CCCCC2)cc1)c1ccc(O)cc1	-56.5% (active)
CCN(CC)CCOc1ccc(/C(=C(\C)Cc2ccc(OC)cc2)c2ccc(OC(=O)NCc3ccccc3)cc2)cc1	25.3% (inactive)
O=[N+]([O-])c1c(O)c(Cl)cc(Cl)c1Cl	100% (inactive)
C=CC(=O)Nc1cccc(Oc2nccc(Nc3nnc(-c4ccc(Br)cc4)s3)n2)c1	98.9% (inactive)
O=S(=O)(Nc1ccc2ccccc2c1)c1ccc(-c2cnc(C3CC3)o2)cc1	25.4% (inactive)
CCCCCc1ccc(S(=O)(=O)Nc2ccc3nc(N)oc3c2)cc1	43% (inactive)
C=CCN=c1sc(-c2ccc3ccccc3c2)cn1NC(=O)c1cc2ccc1CCc1ccc(cc1)CC2	27.1% (inactive)
c1cc(OCCN2CCCCCC2)ccc1CNc1ccc2nc(CCC3CCCCC3)[nH]c2c1	22.9% (inactive)
CC1=C2CC/C(C)=C/CC[C@]3(C)O[C@H]3CC/C(C)=C/[C@H]2OC1	101% (inactive)
COc1ccc(C(O)c2cc3c(N)c(C(=O)Nc4cccc5ccccc45)sc3nc2C)cc1 (stereo unspecified)	6.27% (active)
CCOc1ncc([N+](=O)[O-])c(OCC)n1	105% (inactive)
COc1ccc(C2[C@@H](Cl)C(=O)N2c2cc(OC)c(OC)c(OC)c2)cc1Cl (stereo partly specified)	-9.69% (active)
CS(=O)(=O)c1ccc(-c2nc3ccccc3n2CC(=O)N/N=C/c2ccccc2)cc1	81% (inactive)
CN1CCN(c2ccc(NC3=CC(=O)c4ncncc4C3=O)cc2)CC1	-53.6% (active)
Cn1c(=O)[nH]c(=O)c2nc3c(nc21)-c1ccccc1C3=O	102% (inactive)
COc1ccc(-c2cc(C(=O)N3N=C(c4ccc(N)cc4)CC3c3ccc(Cl)cc3)c3cc(OC)ccc3n2)cc1 (stereo unspecified)	1.85% (active)
O=c1cc(CP(=O)(O)O)c2cc(O)c(-c3ccccc3)cc2o1	108% (inactive)
O=C1c2cccnc2C(=O)c2c1c(C(=O)OCCc1ccccn1)c1ccccn21	-48.3% (active)
Cc1cc(C(=O)CCCC(=O)c2cc(C)c(O)c(C)c2)cc(C)c1O	86.8% (inactive)
